Experimental data taken from article PMC5540273 (PLoS ONE, 2017).

Tests used:
Settings in all cases: concentration: 1 μM, replicates: in singlicate; n = 1
PAK2 = tested on: PAK2
PAK3 = tested on: PAK3
PAK4 = tested on: PAK4
PAK6 = tested on: PAK6
PAK7 = tested on: PAK7
PCTK1 = tested on: T1, PCTK1
T1 construct: gene CDK16

PCTK2 = tested on: T2, PCTK2
T2 construct: gene CDK17

PCTK3 = tested on: T3, PCTK3
T3 construct: gene CDK18

PDGFRA = tested on: PDGFRA
PDGFRB = tested on: PDGFRB
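Further: KINOMEscan kinase panel screen.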

For `COc1ccc(-n2cnc3c(N)ncnc32)cc1` [SKF-97236], the “%Inh” value (PAK2) was 0%, the “%Inh” value (PAK3) was 28% and the “%Inh” value (PAK4) was 0%. The “%Inh” value (PAK6) was 16%, the “%Inh” value (PAK7) was 0% and the “%Inh” value (PCTK1) was 0%. For the same molecule, the “%Inh” value (PCTK2) was 0%, the “%Inh” value (PCTK3) was 0% and the “%Inh” value (PDGFRA) was 63%. For the same molecule, the “%Inh” value (PDGFRB) was 95.1%.
In the case of `Cn1c(=O)c(F)c(Nc2ccc(I)cc2F)c2c(=O)n(OC[C@H](O)CO)cnc21`, the “%Inh” value (PAK2) is reported as 7%, the “%Inh” value (PAK3) is reported as 1% and the “%Inh” value (PAK4) is reported as 8%. For the same molecule, the “%Inh” value (PAK6) was 20%, the “%Inh” value (PAK7) was 0% and the “%Inh” value (PCTK1) was 0%. The “%Inh” value (PCTK2) was 11%, the “%Inh” value (PCTK3) was 5% and the “%Inh” value (PDGFRA) was 0%. The “%Inh” value (PDGFRB) was 11%.
In the case of `Nc1n[nH]c2ncc(-c3ccccc3)cc12` [SB-517081], the “%Inh” value (PAK2) is reported as 17%, the “%Inh” value (PAK3) is reported as 0% and the “%Inh” value (PAK4) is reported as 0%. For the same molecule, the “%Inh” value (PAK6) was 0%, the “%Inh” value (PAK7) was 0% and the “%Inh” value (PCTK1) was 3%. For the same molecule, the “%Inh” value (PCTK2) was 0%, the “%Inh” value (PCTK3) was 31% and the “%Inh” value (PDGFRA) was 51%. The “%Inh” value (PDGFRB) was 97.3%.
With `COc1cccc(C2=C(N(C)c3ccccc3)C(=O)NC2=O)c1` [SB-334865] the “%Inh” value (PAK2) was 0%, the “%Inh” value (PAK3) was 1% and the “%Inh” value (PAK4) was 0%. The “%Inh” value (PAK6) was 0%, the “%Inh” value (PAK7) was 0% and the “%Inh” value (PCTK1) was 0%. The “%Inh” value (PCTK2) was 0%, the “%Inh” value (PCTK3) was 0% and the “%Inh” value (PDGFRA) was 0%. The “%Inh” value (PDGFRB) was 7%.
